# From PubChem BioAssay AID686970 (National Center for Advancing Translational Sciences (NCATS), 2013)
# The campaign covered roughly 360,000 compounds. About 6,000 (1.7%) were called active. Not shown: some 8% with an inconclusive outcome. The list comes from a sample in which actives are over-represented; it also holds similar structures and randomly drawn compounds. Values without a mark were called inactive. Calls follow the shape of the dose curve; as a rule, active = well fitted cell-killing curve with a large enough effect; inconclusive = small, poorly fitted or top-dose-only effect, or effect the other way; inactive = flat fitted curve, though single readings scatter.
# Test: qHTS for induction of synthetic lethality in tumor cells producing 2HG: qHTS for the HT-1080-NT fibrosarcoma cell line;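 also: NT is the 2HG producing partner of a matched IDH1 knockdown line; nearly all actives have a fitted effect of over 55% in size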;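 as to activity, negative = less viability: 0% = DMSO-treated cells and -100% = media-only wells without cells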
# Conditions: HT-1080-NT fibrosarcoma viability, CellTiter-Glo ATP luminescence, 48 h; series mostly up to 46.1 µM; activity, negative = less viability: at the top concentration
# Method in brief: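 A 48-hour cytotoxicity screen used HT-1080-NT cells plated 2 hours before compound delivery. ATP-based CellTiter-Glo luminescence measured viability, normalized to DMSO and no-cell controls.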
# Potency is read from the fitted curve at half-maximal effect.
SMILES,"activity, negative = less viability",Potency
COc1cccc(C(NC(C)=O)c2nc(-c3ccccc3OC)cs2)c1 (centres undefined),-1.79%,
COc1ccc(S(=O)(=O)N[C@@H]2C=C[C@@H](CC(=O)N3CCc4ccccc4C3)O[C@@H]2CO)cc1,5.92%,
COc1ccc(OC)c(CN2C(=O)CCC2(C)c2nnnn2Cc2ccccc2)c1 (centres undefined),6.01%,
O=C(COc1ccc(S(=O)(=O)Nc2cccc(C(F)(F)F)c2)cc1)N1CCOCC1,-3.05%,
C=C1C(=O)OC2C1CCC(C)=CCCC1(C)OC21 (centres undefined),,16.4 µM (active)
CC(C)CCOc1ccc(C(=O)Nc2cc(S(=O)(=O)N3CCOCC3)ccc2N2CCOCC2)cc1,0.747%,
O=C1NC[C@H](CCCCN2C[C@H](Cc3ccc(O)cc3)N(CC3CCCCC3)C(=O)C2=O)N(CCc2ccccc2)C1=O,14.5%,
CCOC(=O)C1CCCN(C(=O)c2cccc3ccccc23)CC1 (centres undefined),8.59%,
CCOC(=O)c1cc(-c2sc(NC(=O)c3ccccc3)nc2C)n(CCO)n1,-10.6%,
O=C1NC(c2cccc(Cl)c2)Nc2ccccc21 (centres undefined),,11.6 µM (active)
Cc1ccc(-c2nc3c(C)cc(Br)cn3c2Cc2ccccc2)cc1,17.6%,
NC(=O)c1ccccc1N(Cc1ccccc1)S(=O)(=O)c1ccccc1,2.72%,
CCOc1cccc(-n2nnnc2-c2ccc(OC)cc2)c1,,5.8 µM (active)
CC(C)(C)CC(=O)Nc1nnc(SCC(=O)NCc2cccs2)s1,-2.03%,
Cc1ccc(OCC(=O)Nc2ccc(N3CCN(C(=O)c4ccco4)CC3)cc2)c(C)c1,-2.23%,
O=C(Nc1nnc(S(=O)(=O)N2CCCCCC2)s1)c1cccc(Br)c1,,23.1 µM (active)
Cc1ccc(SCC(=O)NC(=O)NCc2ccco2)c(C)c1,-4.84%,
COCCNc1nc(Nc2ccccc2Cl)c2sc(-c3ccccc3)cc2n1,22.7%,
OC[C@@H]1CN(Cc2cccs2)C[C@H](n2cnc3c(NC4CCCC4)ncnc32)O1,9.57%,
COc1ccc(CNC(=O)CCN2C(=O)c3ccccc3C2=O)cc1,14.4%,
CCCCC(O)C1=C[N+](=O)CC=C1 (centres undefined),16%,
Nc1nc2c(ncn2[C@@H]2O[C@H](CNCc3ccc(OCCCN4CCOCC4)cc3)[C@@H](O)[C@H]2O)c(=O)[nH]1,23.9%,
O=C(Nc1nnc([C@H]2C[C@H](O)[C@@H](CO)O2)s1)c1cccc(Cl)c1,1.95%,
CN(C)CCNC(=O)c1ccc(Cl)c2cc3ccccc3nc12,,20.6 µM (active)

SMILES,"activity, negative = less viability",Potency
COCc1[nH]nc2c1C(C1C=CCCC1)C(C#N)=C(N)O2 (centres undefined),,14.1 µM (active)
C=C1C=C(C)n2ncc(C(=O)Nc3ccccc3O)c2N1,2.15%,
CC1(Oc2cccc(F)c2)CCN(Cc2ccccc2OC(F)F)C1 (centres undefined),-3.09%,
COc1ccc(OC)c(NC(=O)C2(C)CCN2C(=O)Cc2ccccc2)c1 (centres undefined),3%,
COC(=O)[C@]12CCCCC=C1N(Cc1ccc3c(c1)OCO3)C(=O)[C@H](CC(=O)NCc1cccs1)C2,-16.6%,
O=C(Nc1ccc(F)cc1)C(CCc1ccccc1)N1CCN(CC(=O)N2CCCC2)CC1 (centres undefined),0.926%,
O=C(Nc1cc(Br)ccc1F)c1nc[nH]c1C(=O)NCc1ccccc1,-4.69%,
COC(=O)c1ccc2nc(-c3ccc(F)cc3)c(Cc3ccc(C)cc3)n2c1,1.66%,
CC(C)[C@H](NC(=O)c1ccccc1F)C(=O)Nc1cccc(S(=O)(=O)N2CCOCC2)c1,1.57%,
COc1cccc(/C=N/NC(=O)CNC(=O)c2ccc(S(=O)(=O)N3CCOCC3)cc2)c1OC,-6.44%,
O=C(NC1CCCC1)C1c2ccccc2OCC(=O)N1Cc1ccccc1 (centres undefined),16.2%,
CCc1nc2c(OCC(=O)C(C)(C)C)cccn2c1N(C)C(=O)c1ccccc1F,-6.46%,
COc1ccc(-c2nn(-c3ccccc3)cc2C(=O)Nc2nccs2)cc1OC,-2.1%,
COc1ccc2c(c1)CCCO[C@]21O[C@H](CCO)C[C@H](O)[C@H]1O,11.6%,
CCN1CCN(CCNC(=O)c2ccc3c(c2)NC(=O)/C(=C\c2cccc(Cl)c2)S3)CC1,-6.54%,
Oc1ccc(N2CCN(C(=S)NCc3ccccc3)CC2)cc1,,9.2 µM (active)
Clc1ccc(-c2cc(C3CCNCC3)[nH]n2)c(Cl)c1,,23.1 µM (active)
Nc1ncnc2c1ncn2[C@@H]1O[C@H](C(=O)NCC(F)(F)F)[C@@H](O)[C@H]1O,0.519%,
CN1CN(C)c2ccc([N+](=O)[O-])c3cccc1c23,-4.95%,
Cc1ccc(Cn2c(C)c3cnn(CC(=O)NCCN4CCOCC4)c(=O)c3c2C)cc1,9.01%,
CC1(C(=O)NS(=O)(=O)c2cccc(F)c2)CCN1C(=O)Cc1cc(F)ccc1F (centres undefined),27.2%,
COc1ccc(NC(=O)CSc2nnnn2-c2cccc(OC)c2)cc1,8.68%,
CC(=NNC(=S)N1CCCCCC1)c1ccccn1,-17.2%,
COc1cccc(CNc2nc(NCc3cccs3)nc3ccsc23)c1,,18.4 µM (active)

SMILES,"activity, negative = less viability",Potency
Cc1cc(C)cc(NS(=O)(=O)Cc2ccccc2)c1,-3.43%,
CN(C)C(=O)COC(=O)c1cccc(S(=O)(=O)N2CC3(C)CC2CC(C)(C)C3)c1 (centres undefined),0.341%,
CN(C)C(CNC(=O)Cc1ccc([N+](=O)[O-])cc1)c1ccccc1 (centres undefined),-3.4%,
O=C(NCCS(=O)(=O)N1CCN(c2ccccc2)CC1)c1cc(=O)c2ccccc2o1,0.636%,
COCCCn1c(=O)/c(=C/c2ccccc2OC(C)C)s/c1=C(\C#N)C(=O)Nc1ccc(C(=O)O)cc1,-16%,
Nc1ncnc2c1ncn2[C@@H]1O[C@H](C(=O)NS(=O)(=O)c2c(Cl)nc3sccn23)[C@@H](O)[C@H]1O,4.2%,
C[C@H]1CN([C@@H](C)CO)C(=O)c2cc(Br)cnc2O[C@H]1CN(C)S(=O)(=O)c1cccs1,5.18%,
COc1ccc(NC(=O)C2Cc3c(-c4ccc5c(c4)OCO5)ccnc3O2)cn1 (centres undefined),,5.8 µM (active)
O=S1(=O)CC(N2CCN(Cc3ccccc3F)CC2)CN1Cc1cn(Cc2ccccc2)nn1 (centres undefined),8.96%,
CCOC(=O)c1[nH]ncc1CN1CCCC(C(=O)c2ccc(OC)cc2C)C1 (centres undefined),2.6%,
COc1cc(C(=O)N2CCOC23CCN(Cc2ccccc2)CC3)cc(OC)c1OC,0.0161%,
COc1ccc2sc(-c3ccc(N(C)C)cc3)c(-c3ccc4cc[nH]c4c3)c2c1,-7.14%,
CC1(C(=O)O)CCCN(C(=O)/C=C/c2ccccc2)C1 (centres undefined),3.18%,
C/C(=N\Nc1ccc(Cl)nn1)c1ccccc1O,,0.731 µM (active)
CCOC(=O)C1=CC[C@@H](c2ccccc2)N(S(=O)(=O)c2ccc(C)cc2)[C@H]1c1cccc(OC)c1,5.72%,
COc1cccc(CNC(=O)c2n[nH]c3ccccc23)c1,-22%,
NC(=O)NC(CC(=O)NNC(=O)c1ccccn1)c1ccc(Cl)cc1 (centres undefined),-4.41%,
Nc1nnc(SCC(=O)Nc2ccc3nc(SCC(=O)Nc4ccccc4)sc3c2)s1,-8.95%,
C[C@H]1COc2cc(N3CCSCC3)ccc2S(=O)(=O)N1,17.1%,
O=C(c1ccc2c(=O)n(Cc3ccco3)c(=S)[nH]c2c1)N1CCCC1,17.1%,
COc1ccc(NC(=O)C(Br)C(C)C)cc1 (centres undefined),2.27%,
COc1ccc(C(=O)NC2CC(C)(C)NC(C)(C)C2)cc1OC,17%,
O=S1(=O)CC(N2CCSCC2)CN1Cc1cn(Cc2cccc(Cl)c2)nn1 (centres undefined),18.5%,
COCCCNC(=O)c1ccc(-c2c(C)noc2C)c2ccoc12,4.24%,

SMILES,"activity, negative = less viability",Potency
O=c1[nH]c2cccnc2n(CCNc2ncc(C(F)(F)F)cc2Cl)c1=O,-5.03%,
CC(=O)OCC(C)n1c(=O)c2ccccc2n1C(C)=O (centres undefined),3.8%,
COc1cc(C(O)c2nc(-c3cnn(C)c3)cs2)ccc1F (centres undefined),4.84%,
O=[N+]([O-])c1ccc(CN2CC(N3CCC(c4ccccc4)CC3)CS2(=O)=O)cc1 (centres undefined),2.9%,
O=C(CCCN1CCc2[nH]c3ccc(F)cc3c2C1)c1ccc(F)cc1,,18.4 µM (active)
O=C(CCN1CCCCC1)Nc1ccc(F)c(F)c1,-0.559%,
CCC(C)NC(=O)c1ccc(N2CCC3(CC2)OCCO3)c([N+](=O)[O-])c1 (centres undefined),0.381%,
CS(=O)(=O)Nc1cccc(C2=NN(C(=O)c3cccc(F)c3)C(c3cccs3)C2)c1 (centres undefined),-17.5%,
O=C(CC(CC(=O)c1ccccc1)c1ccco1)c1ccccc1,-6.49%,
COc1ccc(Cn2c(=O)[nH]c3cc(C(=O)N4CCN(C(=O)c5ccco5)CC4)ccc3c2=O)cc1,4.83%,
CCc1nc2c(OCc3ccc(Cl)cc3Cl)cccn2c1N(C)C(=O)C(C)C,,16.4 µM (active)
CC(=O)Nc1cc(-c2ccc(N3CCN(C)CC3)cc2)cn2c(-c3cccc(C(=O)N(C)C)c3)cnc12,22.9%,
O=S(=O)(Nc1ccc(O)c2ccccc12)c1ccc(OC(F)(F)F)cc1,,23.1 µM (active)
CC(=O)C[C@@H]1OC[C@H](C)N1S(=O)(=O)c1ccc(C)cc1,-0.0545%,
COc1ccc(C2NC(=O)c3ccccc3N2)cc1 (centres undefined),-20.1%,
Cc1ccc(Cc2c(-c3ccco3)nc3ccc(Cl)cn23)cc1,,23.1 µM (active)
COc1cccc(/C=N/NC(=O)c2[nH]nc3c2CCc2ccccc2-3)c1O,,2.59 µM (active)
CCc1ccc2nc(N(CCCN(C)C)C(=O)c3ccc4c(c3)OCCO4)sc2c1,,20.6 µM (active)
Clc1ccccc1Nc1nc(NCc2cccs2)nc2ccsc12,6.31%,
CCc1nc2ccc(C(=O)NCCNC(C)=O)cn2c1N(CC)Cc1cccc(Br)c1,25.8%,
CCOC(=O)C1=CCC(c2ccc(F)cc2)N(S(=O)(=O)c2ccc(C)cc2)C1 (centres undefined),-28.5%,
COc1cc(SC#N)ccc1N=Cc1c(C)[nH]n(-c2ccc(C)cc2)c1=O,,25.9 µM (active)
